{
  "source": "PubChem BioAssay (NCI)",
  "note": "This is part of a sample that, as a whole, favours compounds with a hit. Of some 83,000 tested, about 20% had one in any assay.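 Activity criterion: percent growth below 10, measured after cells in 96-well plates were exposed to a single compound concentration for 48 hours.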 Active and inactive are the calls of the source.",
  "data": [
    {"tested_on": "HL-60(TB) leukemia", "test": "NCI-60 one-dose screen, 48 h (100 = growth as untreated, 0 = no growth, -100 = all killed)", "conditions": "10 µM unless noted", "values": [
      {"compound": "Cc1ccc(-c2cc3nc(C(Cl)Cl)nc(-c4ccccc4)n3n2)cc1", "growth": "55.1% (inactive)"},
      {"compound": "Cn1ccnc1C(=O)/C=C/c1ccc(NC(=O)c2c(F)c(F)c(F)c(F)c2F)cc1", "growth": "78.3% (inactive)"},
      {"compound": "Cn1c2ccccc2c2c3c(c4c5ccc(Br)cc5oc4c21)C(=O)N(O)C3=O", "growth": "73% (inactive)"},
      {"compound": "Cc1ccc(S(=O)(=O)NCCCNc2nc(Nc3ccc(N4CCN(C)CC4)cc3)nc3ccsc23)cc1", "growth": "-50.9% (active)"},
      {"compound": "CC(C)c1ccc(NCc2cn(-c3ccc(C(=O)O)cc3)nc2-c2cc(C(F)(F)F)cc(C(F)(F)F)c2)cc1", "growth": "83.1% (inactive)"},
      {"compound": "CNC(=O)c1cc(-c2ccc(NC(=O)Nc3ccc(N4CCN(C)CC4)c(C(F)(F)F)c3)cc2)nc2cccnc12", "growth": "-16.4% (active)"},
      {"compound": "Cn1cc(-c2nc(N)nnc2-c2c[nH]c3ccc(Br)cc23)c2cc(Br)ccc21", "growth": "3.35% (active)"},
      {"compound": "CC1=C(C)C(=O)C(Nc2ccc(C)c(C)c2)=C(Br)C1=O", "growth": "-37.7% (active)"},
      {"compound": "Cc1ccc2c(n1)C(=O)C(Cl)=C(Nc1ccccc1C(=O)OC(C)(C)C)C2=O", "growth": "-32.7% (active)"},
      {"compound": "C#CCOc1ccccc1C(Nc1ccccc1)c1nnnn1C1CCCCC1", "note": "(stereo unspecified)", "growth": "91.6% (inactive)"},
      {"compound": "CC1=C(SCC(=O)OCCCCCC(C)C)C(=O)c2ccccc2C1=O", "growth": "86.8% (inactive)"},
      {"compound": "COc1ccc(C(=O)Nc2ncc(Cc3ccccc3Cl)s2)cc1", "growth": "-1.93% (active)"},
      {"compound": "CCOC(=O)Nc1ccc(-c2nc(-c3cccc(O)c3)c(-c3ccnc(Br)c3)[nH]2)cc1", "growth": "-11.1% (active)"},
      {"compound": "COc1ccc(C(=O)c2c(N)c(C#N)cn2-c2ccccc2OC)cc1", "growth": "-7.7% (active)"},
      {"compound": "CC1(C)CC[C@]2(C(=O)N3CCCN(CC#N)CC3)CC[C@]3(C)C(=CC[C@@H]4[C@@]5(C)CC[C@H](O)C(C)(C)[C@@H]5CC[C@]43C)[C@H]2C1", "growth": "-15.9% (active)"},
      {"compound": "Cc1ccc(NC(=O)c2ccc(CN3CCN(C)CC3)c(C(F)(F)F)c2)cc1Oc1ccc(-c2[nH]nc3ncnc(N)c23)cc1", "growth": "113% (inactive)"},
      {"compound": "O=C(Nc1ccc(N2CCOCC2)cc1)Nc1ccc2c(ccn2C(=O)c2cccc(F)c2)c1", "growth": "96.7% (inactive)"},
      {"compound": "COc1ccc([C@H]2c3[nH]c4ccccc4c3C[C@H]3C(=O)N(C4CCN(Cc5c(Cl)cccc5Cl)CC4)CC(=O)N23)c(OC)c1", "growth": "97% (inactive)"},
      {"compound": "N#Cc1c(-c2ccc(Cl)cc2)nc2c(-c3ccccc3)c(Nc3ccccc3)nn2c1N", "growth": "91.3% (inactive)"},
      {"compound": "C/C(=N\\NC(=O)/C=C/CC(=O)O)c1nnn(-c2ccc([N+](=O)[O-])cc2)c1C", "growth": "98% (inactive)"},
      {"compound": "O=S(=O)(NCCNc1nccc(-n2cnc3ccccc32)n1)c1ccc(Cl)cc1", "growth": "113% (inactive)"},
      {"compound": "O=[N+]([O-])c1ccc(NC(=S)NNC(=S)Nc2ccc(F)cc2)cc1", "growth": "84.8% (inactive)"},
      {"compound": "COc1ccc(/C=N/N=C(/c2ccccc2)c2ccc3nc(-c4ccc(Cl)cc4)[nH]c3c2)cc1", "growth": "67.2% (inactive)"},
      {"compound": "Cc1csc(Nc2cccc(Nc3nc(C)cs3)c2)n1", "growth": "77.3% (inactive)"},
      {"compound": "CCCC/C(=C\\c1ccc(O)c(O)c1)C(=O)NC(Cc1ccccc1)C(=O)C(=O)NCCc1ccc(OC)cc1", "note": "(stereo unspecified)", "growth": "92.5% (inactive)"},
      {"compound": "O=S(=O)(NCCCNc1nccc(-c2[nH]c(-c3ccccc3)nc2-c2ccc(F)c(O)c2)n1)c1ccccc1", "growth": "90.6% (inactive)"},
      {"compound": "O=S(=O)(Nc1cc(Cl)cc(Cl)c1)c1ccc(-c2cnc(C3CC3)o2)cc1", "growth": "8.29% (active)"},
      {"compound": "COc1ccc(OC)c(NC2=C(Cl)C(=O)C(C)=C(C)C2=O)c1", "growth": "74% (inactive)"},
      {"compound": "COc1ccc(N2CCN(C3=C(Cl)C(=O)c4ncccc4C3=O)CC2)cc1", "growth": "-4.99% (active)"},
      {"compound": "COc1ccc(/C=N/NC(=O)c2[nH]c3ccc(Br)cc3c2-c2ccccc2)o1", "growth": "-20.2% (active)"},
      {"compound": "Brc1cccc(/C=N/Nc2nc(N/N=C/c3cccc(Br)c3)nc(N3CCOCC3)n2)c1", "growth": "-10.2% (active)"},
      {"compound": "N/C(=N\\c1nc2c(Br)cccc2s1)C(Br)Br", "growth": "7% (active)"},
      {"compound": "COc1ccc(NC(=O)CSc2nnc(-c3ccc4nc(-c5ccccc5)[nH]c4c3)o2)cc1", "growth": "101% (inactive)"},
      {"compound": "C/C(=N\\NC(N)=O)c1c(O)sc(=O)[nH]c1=O", "growth": "96.2% (inactive)"},
      {"compound": "CCCCCN1C(=O)/C(=c2\\sc3n(c2=O)C2C(NN=3)N(CC)C(=O)N2CC)c2cccc(C)c21", "note": "(stereo unspecified)", "growth": "11.9% (inactive)"},
      {"compound": "COc1cc(/C=N/n2cnc3oc(-c4ccccc4)cc3c2=N)cc(CN2CCCCC2)c1O", "growth": "-17.1% (active)"}
    ]}
  ]
}
